Screens from PubChem.
PLAP act – PLAP enzyme activators, biochemical, luminescence, HTS | Alkaline phosphatase, placental type (Homo sapiens), P05187 | purified PLAP enzyme, luminescent substrate read-out; hits give high values | activation fold at 20 µM | actives 1.2% (n = 96,000) | AID 696, 2007; in the data active means activation fold above about 2
CYP2C19 inhib – blockers of cytochrome P450 2C19 activity – biochemical, luminescence, ADME assay, primary screen; P33261; CYP2C19 Supersomes, luciferin-H EGE luminescence, 30 min; inhibition, % at 5 µM; actives 21% (n = 96,000);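 active means CYP2C19 inhibition above a set limit at 5 µM in the primary screen, cut at about 50% in these data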;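 further: plate controls were negative control wells for no effect and 2.5 mM tranylcypromine positive control for full effect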
CYP2C9 act – human CYP2C9 activators, primary screen, biochemical, luminescence. recombinant CYP2C9, luciferin-H conversion; hits give high values; factor 1 = untreated enzyme, 0 = blocked. actives 1.4% (n = 96,000). activation factor at 5 µM;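 active means activation factor of 2 or more for CYP2C9 at a 5 µM dose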;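 further: 0 = sulfaphenazole-blocked wells and 1 = vehicle-only wells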
CYP2C9 inhib – blockers of cytochrome P450 2C9 activity – biochemical, luminescence, ADME assay, primary screen. P11712. CYP2C9 Supersomes, luciferin-H conversion. inhibition, % at 5 µM. actives 20% (n = 96,000). AID 777, 2007;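 active means blocking of liver enzyme CYP2C9 beyond about 50% at 5 µM, limit read from the data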
CYP2C19 activ – human CYP2C19 activators, primary screen, biochemical, luminescence. Cytochrome P450 2C19 (Homo sapiens), P33261. recombinant CYP2C19, luciferin-H EGE luminescence; hits give high values; 0 = fully inhibited enzyme, 1 = untreated enzyme. activation factor at 5 µM. 96,000 tested, under 10 active;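 active means activation factor of at least 2 at 5 µM in the primary screen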;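 further: 0 = wells with 2.5 mM tranylcypromine and 1 = vehicle-only wells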
* hit, by the source's call. In the library only some 31% were active in any assay of this set; here they are far more common.

SMILES	PLAP act	CYP2C19 inhib	CYP2C9 act	CYP2C9 inhib	CYP2C19 activ
Cn1nc(C(=O)Nc2cccnc2)c2ccccc2c1=O	0.9	3.5	0.9	12.6	1
CCOC(=O)c1oc2ccc3c(c2c1C)C(=O)CC1(CCN(C(=O)OCC)CC1)O3	1.4	52.1*	0.5	51.0*	0.5
Cc1cc(=O)oc2cc(OCC(=O)N3CC(C)OC(C)C3)ccc12 (configuration not stated)	0.9	73.3*	0.8	19.4	0.3
CS(=O)(=O)N(CC(=O)NCc1ccncc1)c1ccc(Cl)c(Cl)c1	0.9	100.3*	0	99.0*	0
CCOC(=O)CSc1nc(C)c(C(C)=O)cc1C#N	1.3	38.5	0.8	19.9	0.6
Cc1nc(-c2ccccc2)sc1C(=O)CSc1ccc(Cl)cc1	1	4.2	0.2	76.9*	1
N#Cc1ccccc1NC(=O)CSc1nccn1CCc1ccccc1	0.8	58.7*	1.4	-39.5	0.4
O=C(Cc1ccccc1)Nc1ccccc1CO	0.9	20.2	1	0.3	0.8
COc1ccc(C2Oc3ccccc3N2C(C)=O)cc1 (configuration not stated)	1	63.5*	0.3	68.8*	0.4
COc1ccc(C(=O)Nc2ccccc2NC(=O)c2ccco2)cc1OC	1	-3.6	0.8	21.3	1
O=C(CSCc1ccccc1)NCc1ccc2c(c1)OCO2	0.7	54.2*	0.1	91.0*	0.5
CCOC(=O)C1=C(C)NC(SCC(=O)Nc2nc(C)cs2)=C(C#N)C1c1cccs1 (configuration not stated)	1.5	85.1*	0	95.8*	0.1
Cc1cccc(C)c1Nc1nnc(SCC(=O)NCc2ccco2)s1	0.9	69.5*	0.8	19.5	0.3
Cc1ccc(S(=O)(=O)Oc2cccc(N3C(=O)C4CC=CCC4C3=O)c2)cc1 (configuration not stated)	1	16.5	1.4	-38.2	0.8
COc1cc2c(cc1OC)C(C(=O)Nc1ccc3c(c1)OCCO3)C(c1cccnc1)N(C)C2=O (configuration not stated)	1.4	3.3	0.5	54.1*	1
COC(=O)c1ccc(OCC(O)Cn2nnc3ccccc32)cc1 (configuration not stated)	1	81.3*	0.2	82.3*	0.2
COC(=O)c1sccc1OC(C)C(C)=O (configuration not stated)	1	4.4	1	0.4	1
CCOC(=O)C1CCCN(S(=O)(=O)c2c(C)c(C)cc(C)c2C)C1 (configuration not stated)	1.3	86.6*	1.4	-35.4	0.1
Cc1cc2oc(=O)cc(CN3CCOCC3)c2cc1C	0.7	46.6	1.2	-19.8	0.5
Cc1cc(C(=O)N2CCN(C/C=C/c3ccccc3)CC2)cs1	1.6	59.3*	0.4	61.0*	0.4
C=CCSc1cc(C)nc2c(-c3ccc(Cl)cc3)c(C)nn12	0.9	19.2	0.8	15.4	0.8
COc1ccccc1C1CC(c2ccc(C)cc2)Nc2ncnn21 (configuration not stated)	0.9	88.1*	0.7	30.6	0.1
CCOC(=O)N1CCC(N2CCN(S(=O)(=O)c3ccc4ccccc4c3)CC2)CC1	1.6	12.8	2.2*	-118.2	0.9
CCOC(=O)Cn1nc(C)c(-c2ccccc2)c1N	0.9	33.9	1	2.9	0.7
NCCc1nnc(SCc2ccccc2F)o1	0.8	44.0	0.7	28.9	0.6
SMILES	PLAP act	CYP2C19 inhib	CYP2C9 act	CYP2C9 inhib	CYP2C19 activ
O=C(CN1C(=O)C2C3C=CC(C3)C2C1=O)NCCN1CCCc2ccccc21 (configuration not stated)	0.9	9.1	1.2	-17.6	0.9
CCn1ncc(/C=N\NC(=O)c2ccc3c(c2)c(C)c(C)n3Cc2ccccc2)c1C	11.4	73.4*	0.1	92.9*	0.3
Cc1cccc2cc(CN(Cc3ccco3)C(c3nnnn3CCc3ccccc3)C(C)C)c(=O)[nH]c12 (configuration not stated)	1.8	78.2*	0.2	83.2*	0.2
N#CC1=C(SCC(=O)NC2CCCCC2)NC(=O)CC1c1ccco1 (configuration not stated)	1.1	72.1*	0.4	58.7*	0.3
Cc1nc(N2CCN(Cc3ccccc3)CC2)nc2c1C(=O)CC(c1ccco1)C2 (configuration not stated)	1.4	40.2	0.5	54.3*	0.6
CCCc1cc(C(=O)Nc2ccccc2SC)no1	0.9	20.0	4*	-303.7	0.8
Cc1nc2cc(-c3cccc(Cl)c3)nn2c(N2CCN(C(=O)c3ccco3)CC2)c1C	1.7	72.8*	0.1	86.3*	0.3
O=C(NCCc1ccccc1)c1cc(-c2ccc3c(c2)OCO3)on1	0.7	3.4	0.8	20.7	1
Cc1noc(NS(=O)(=O)c2ccc(NC(=O)CSc3nc4c(cc3C#N)CCCC4)cc2)c1C	1.6	-17.9	0.7	26.6	1.2
CCC(C)(C)n1nnnc1C(c1cc2cc(OC)c(OC)cc2[nH]c1=O)N1CCc2ccccc21 (configuration not stated)	1.7	46.5	0.2	76.9*	0.5
O=C(Nc1nccs1)C12CC3CC(C1)CC(C(=O)Nc1nccs1)(C3)C2	1.5	91.3*	0.2	81.2*	0.1
